Data as given in PubChem BioAssay AID686978 (National Center for Advancing Translational Sciences (NCATS), 2013).
Out of some 420,000 compounds screened, about 64,000 (15%) were called active. Another 27% or so got no clear call; they are omitted. Calls come from the whole dose curve; as a rule, active = well fitted inhibition curve with a large enough effect; inconclusive = small, poorly fitted or top-dose-only effect; inactive = flat fitted curve, though single readings scatter. A selection follows. A call without a number means that no potency is given here.

Assay: qHTS for Inhibitors of human tyrosyl-DNA phosphodiesterase 1 (TDP1): qHTS in cells in absence of CPT; note: nearly all actives have a fitted effect of over 55% in size
Details: DT40 Tdp1-/- hTDP1 cells, no CPT, ATP luminescence, 48 h; activity change, negative = growth inhibition: at 46.2 µM (top of the series)
Summary of the method: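 Cells were dispensed at 400 per well, compounds added by pin tool, plates incubated ≥48 hr at 37 °C, then CellTiter-Glo added for 30 min at room temperature before luminescence reading. Line: DT40 Tdp1-/- complemented with hTDP1; camptothecin omitted.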
Potency is the fitted concentration of half-maximal effect.

Row | SMILES | Potency
1 | NNC(=O)C1CCCn2c1nc1sc3c(c1c2=O)CCCC3 (centres undefined) | inactive
2 | O=C1CCCN1CCCNc1ncnc2c1[nH]c1ccccc12 | inactive
3 | O=C(NCC(=O)N1CCC2(CC1)NCCc1[nH]cnc12)c1ccc(Br)cc1 | inactive
4 | O=C(Nc1ccccc1C(F)(F)F)c1cc(-c2ccc(O)cc2)on1 | inactive
5 | Cc1[nH]n(-c2ccc(Cl)cc2)c(=O)c1/C=N/n1c(C)nc2ccccc2c1=O | 18.4 µM (active)
6 | O=C(CN1CCN(S(=O)(=O)c2ccc(Cl)s2)CC1)NCc1ccc(Cl)cc1 | inactive
7 | O=C(COC(=O)C1(c2ccc(F)cc2)CCCC1)N1CCNC1=O | inactive
8 | Cc1ccc(N(C(=O)Cc2cccs2)C(C(=O)NCC2CCCO2)c2ccncc2)cc1 (centres undefined) | inactive
9 | CCCCn1c(N)c(N(CCOC)C(=O)c2cccc(S(=O)(=O)N(C)c3ccccc3)c2)c(=O)[nH]c1=O | inactive
10 | CCOC(=O)c1c(S(=O)(=O)NCC(=O)Nc2ccc(C)cc2)c(C)n(C)c1C | inactive
11 | COC(=O)C1[C@H]2SC(C)(C)C(C(=O)OC)N2C(=O)N1Cc1nc2ccccc2s1 (some centres undefined) | inactive
12 | CC(=O)[C@@]12O[C@@H]1C[C@H]1[C@@H]3CC[C@H]4C[C@@H](O)CC[C@]4(C)[C@H]3CC[C@@]12C | inactive
13 | Brc1ccc2ncnc(NCc3cccnc3)c2c1 | 20.6 µM (active)
14 | CCC(=O)N(C)C(c1ccccc1Cl)c1nnnn1-c1c(C)cccc1C (centres undefined) | 18.4 µM (active)
15 | COCCn1c(C)cc(C(=O)COC(=O)/C=C/c2cccc(OC)c2)c1C | inactive
16 | CCCC(C(=O)n1nc(C)cc1C)C(NS(=O)(=O)c1ccc(C)cc1)c1ccccc1 (centres undefined) | 23.1 µM (active)
17 | O=C(CSc1nnc(-c2c[nH]c3ccccc23)o1)c1ccccc1 | inactive
18 | CCN(CC)CCCN=C(N)N | inactive
19 | CC1CN(CCOc2ccccc2[N+](=O)[O-])CC(C)O1 (centres undefined) | inactive
20 | CCN(CC)C(=O)C1=C(C)N(Cc2ccc(F)cc2)C(=O)C(CC(=O)NC2CCCC2)C1 (centres undefined) | inactive
21 | CNC(=O)C1CC(=O)N(c2ccc(OCC(=O)Nc3ccccc3C)cc2)C1 (centres undefined) | inactive
22 | CCOC(=O)CSc1nnc(CNC(=O)Cc2ccccc2)n1-c1ccccc1OC | inactive

Row | SMILES | Potency
23 | CC(C)c1cc(C(=O)N(C)C2CCCN(Cc3ccccc3F)C2)n(C)n1 (centres undefined) | 25.9 µM (active)
24 | CC(C)c1ccc(C(=O)NCCCc2ccccc2)cc1 | inactive
25 | CCN(CC)CCN(C(=O)c1cccc([N+](=O)[O-])c1)c1nc2ccc(OC)cc2s1 | inactive
26 | CC(CCN1CCN=C1N(C)C)c1ccccc1 (centres undefined) | inactive
27 | Cn1cnnc1Sc1ccc(S(C)(=O)=O)cc1[N+](=O)[O-] | inactive
28 | COc1cccc(C(=O)Nc2ccc(N3CCN(C(=O)c4ccco4)CC3)cc2)c1 | 11.6 µM (active)
29 | COc1ccc(Br)cc1S(=O)(=O)N1CCN=C1C | inactive
30 | c1ccc(-c2cn3c(n2)CCc2ccc4cccnc4c2-3)cc1 | 16.4 µM (active)
31 | CSc1nc(C)nc2c1c(=O)n(C)c(=O)n2C | inactive
32 | O=C1CCC[C@@H]2C[C@@]3(C[C@@H]4CCN1[C@H]24)Nc1ccccc1NC3=NCc1ccccc1 | inactive
33 | Cc1nc2ccccn2c(=O)c1NC(=O)c1ccc(Br)o1 | inactive
34 | CN1CCC(=O)N([C@H](CO)Cc2ccccc2)CC1 | inactive
35 | CCN1CCN(CC(=O)Nc2sc3c(c2C#N)CCC3)CC1 | inactive
36 | O=C(COC(=O)c1cccnc1Cl)Nc1ccc(S(=O)(=O)N2CCOCC2)cc1 | inactive
37 | CN(C(=O)CSc1nc2ccccc2n1Cc1ccccc1C#N)c1ccccc1 | 18.4 µM (active)
38 | COC(=O)c1ccc(CNC(=O)C2CCC(=O)N(Cc3ccccn3)C2)cc1 (centres undefined) | inactive
39 | CCOC(=O)c1c(NC(=O)c2cc(CC)on2)sc(C(C)=O)c1C | inactive
40 | OCCCC1CCCCN1Cc1nc(Cc2ccccc2Cl)no1 (centres undefined) | inactive
41 | Cn1c(CNC(=O)c2ccco2)nnc1SCC(=O)N1CCN(c2ccccc2)CC1 | inactive
42 | O=C(NC1CCCC1)C(=O)c1c[nH]c2ccccc12 | inactive
43 | O=C1CCCC2=C1C(c1cccs1)n1nc(SCc3ccccc3)nc1N2 (centres undefined) | 14.6 µM (active)
44 | O=C(O)CCn1c(Cc2ccccc2)nc2ccccc21 | inactive

Row | SMILES | Potency
45 | COc1ccc(C(=O)Nc2cccc(S(C)(=O)=O)c2)cc1 | 23.1 µM (active)
46 | CCCC(=O)Nc1ccc2c(c1)nc1n2CCSC1 | inactive
47 | CSc1ncnc2c1ncn2CCCNCc1cccs1 | inactive
48 | COc1cccc(C2CC(c3ccccc3)=NN2S(=O)(=O)c2ccccc2)c1OC (centres undefined) | 25.9 µM (active)
49 | Cc1cccc(CN2CCN(C3CN(Cc4cn(Cc5cc(C)cc(C)c5)nn4)S(=O)(=O)C3)CC2)c1 (centres undefined) | 16.4 µM (active)
50 | Cc1cccc(C)c1-n1c(C)cc(/C=C2\C(=O)NN(c3ccccc3)C2=O)c1C | inactive
51 | COc1ccccc1N1CCN(C(=O)CSc2ncnc3c2cnn3-c2ccc(C)c(C)c2)CC1 | 23.1 µM (active)
52 | Cc1ccc(N2C(=O)C3C4C=CC(CC4)C3C2=O)cc1Br (centres undefined) | inactive
53 | CC(=O)N(CN1C(=O)C2CC=CCC2C1=O)c1cccc(Cl)c1 (centres undefined) | inactive
54 | CN(CCc1ccccn1)C(=O)CCC1CCCN(Cc2ccccc2OC(F)F)C1 (centres undefined) | inactive
55 | CC1(C)O[C@@H]2CC3C4C[C@H](F)C5=CC(=O)C=CC5(C)C4C(O)CC3(C)[C@]2(C(=O)CO)O1 (some centres undefined) | inactive
56 | O=[N+]([O-])c1ccc(S(=O)(=O)N2CCN(c3nc(-c4ccccc4)nc4ccccc34)CC2)cc1 | inactive
57 | CN(C)Cc1c(C#N)c2ccccc2n1C | inactive
58 | N=c1n(CCc2ccccc2)c2ccccc2n1Cc1ccccc1F | 5.17 µM (active)
59 | CC[C@]12c3[nH]c4cc(CCC(=O)N(C)C)ccc4c3CCN1C(=O)[C@@H](CC(=O)NCc1ccco1)C[C@@H]2C(=O)N1CCN(C(=O)c2ccco2)CC1 | inactive
60 | Cc1ccc(NC(=O)COC(=O)C2C3CC4OC(=O)C2C4C3)cc1Cl (centres undefined) | inactive
61 | CCOc1ccc(S(=O)(=O)N(CC(=O)NCCSCc2ccc(C)cc2)c2ccccc2)cc1 | inactive
62 | CCCNC(=O)C1(C)CCN1C(=O)C1(c2ccccc2)CC1 (centres undefined) | inactive
63 | COc1cc2c(cc1OC)[C@@H](Cc1cc(OC)c(OC)c(OC)c1)[N+](C)(CCCOC(=O)CC/C=C/CCC(=O)OCCC[N+]1(C)CCc3cc(OC)c(OC)cc3[C@H]1Cc1cc(OC)c(OC)c(OC)c1)CC2 (some centres undefined) | inactive
64 | COc1ccc2nc(SCC(=O)Nc3c(C)cc(C)cc3C)[nH]c2c1 | inactive
